# From PubChem BioAssay
# HPGD inh: HPGD (human) dehydrogenase inhibition. Potency, µM, without a hit: top-dose activity change, negative = inhibition, hits mostly inhibitors. purified HPGD, NADH fluorescence kinetic, PGE2 substrate. actives 4.3% (n = 150,000)
#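 NADH formation kinetics: reaction with 30 uM PGE2 and 1 mM NAD+ (final), 20 nM enzyme, Tris-HCl pH 8 with Tween 20, after 15 min compound preincubation at room temperature. Fluorescence change, last versus first of five reads.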
# ALDH1A1 inh: ALDH1A1 (human) enzyme inhibition. Purified ALDH1A1, NADH fluorescence, propionaldehyde substrate. actives 7.3% (n = 220,000). Potency, µM (highest dose often 75.3 µM), without a hit: at the highest dose activity, negative = inhibition, actives largely listed as inhibitors. P00352;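 note: plate controls were no enzyme wells and a reference inhibitor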
# JMJD2E inh: inhibitors of human JMJD2E histone demethylase; actives 1.6% (n = 230,000); B2RXH2; Potency, µM (highest dose often 57.1 µM), for inactives: at the highest dose activity change, negative = inhibition, hits mostly inhibitors; JMJD2E catalytic domain, FDH-coupled NADH fluorescence (FDH is formaldehyde dehydrogenase);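 note: 0% = wells with enzyme and -100% = buffer wells without enzyme; nearly all actives have a fitted effect of over 50% in size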
# Target sequence (B2RXH2 1-337 limits assumed): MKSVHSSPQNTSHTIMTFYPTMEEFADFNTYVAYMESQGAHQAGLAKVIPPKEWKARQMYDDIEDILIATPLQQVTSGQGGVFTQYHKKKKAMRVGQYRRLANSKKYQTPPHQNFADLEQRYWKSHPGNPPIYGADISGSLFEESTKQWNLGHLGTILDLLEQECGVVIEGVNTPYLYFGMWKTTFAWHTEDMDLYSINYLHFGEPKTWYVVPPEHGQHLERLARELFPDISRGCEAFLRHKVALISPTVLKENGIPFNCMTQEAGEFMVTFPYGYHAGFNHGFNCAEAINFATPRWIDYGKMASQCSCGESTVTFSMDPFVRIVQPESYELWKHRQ
# Tau fibril ThT: tau fibrillization inhibition (ThT binding); P10636; recombinant tau K18 P301L, heparin-induced fibrillization, ThT fluorescence; Potency, µM (series often up to 57.4 µM), for the others: at the highest dose activity, negative = inhibition, most hits filed as inhibitors; actives 2.1% (n = 270,000); AID 1460; active = well fitted curve in the direction sought with a large enough effect; inconclusive = small, poorly fitted or top-dose-only effect, or another doubt; inactive = no such curve, though single readings can be large; an effect the other way counts as inactive or inconclusive; note: nearly all actives have a fitted effect of over 55% in size
# Target sequence (P10636 561-689 P618L limits assumed): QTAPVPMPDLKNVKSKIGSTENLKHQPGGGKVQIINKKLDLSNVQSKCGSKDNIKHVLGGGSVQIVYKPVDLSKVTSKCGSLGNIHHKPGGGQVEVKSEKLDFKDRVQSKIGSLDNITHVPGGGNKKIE
#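 Recombinant human tau K18 fragment […] carrying P301L, 15 uM unlabeled plus 0.24 uM Alexa 594-labeled, was fibrillized with 20 uM heparin in 100 mM sodium acetate pH 7 for 6 hr at 37 C; 30 uM ThT fluorescence read after 1 hr.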
# Tau FP inhib: inhibitors of human tau fibril formation. actives 0.39% (n = 280,000). AID 1468. P10636. K18 P301L tau heparin fibrillization, Alexa594 FP, 6 h. Potency, µM (doses to about 57.7 µM), for the others: at the highest dose activity, negative = inhibition, hits mostly inhibitors; active = well fitted curve in the direction sought with a large enough effect; inconclusive = small, poorly fitted or top-dose-only effect, or another doubt; inactive = no such curve, though single readings can be large; an effect the other way counts as inactive or inconclusive; note: nearly all actives have a fitted effect of over 55% in size
#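 Human K18 P301L fragment (15 uM unlabeled plus 0.24 uM Alexa 594-labeled) in 100 mM sodium acetate pH 7 with compound, aggregation induced by 20 uM heparin for 6 hr at 37 C. ThT (30 uM) added for 1 hr, then Alexa 594 FP read.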
# Tau fluor counter: counter-screen for tau fibril formation inhibitors | tau K18 P301L Alexa594 fluorescence, heparin fibrillization | Potency, µM (titrated, usually from 57.7 µM), for the others: top-dose activity change, negative = decrease | actives 0.93% (n = 280,000) | AID 1463; active = well fitted curve in the direction sought with a large enough effect; inconclusive = small, poorly fitted or top-dose-only effect, or another doubt; inactive = no such curve, though single readings can be large; an effect the other way counts as inactive or inconclusive; note: nearly all actives have a fitted effect of over 55% in size
#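 Human tau K18 P301L (15 uM unlabeled, 0.24 uM Alexa 594-labeled) in 100 mM sodium acetate pH 7 with 20 uM heparin, 6 hr at 37 C. ThT 30 uM added, 1 hr ambient; Alexa 594 FP and total fluorescence read at 555/632 nm.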
# The depositor's hits bear a star; ? = inconclusive; nt = no result given; [ ] = remark or other dose. The list is not random: actives were taken first. Their share in the collection is about 9.9%. Unless noted, calls come from the whole dose curve; as a rule, active = well fitted inhibition curve with a large enough effect (not every such curve was filed as active); inconclusive = small, poorly fitted or top-dose-only effect, or another doubt; inactive = no such curve, though single readings can be large or run the other way. Unless noted, % is set by controls: 0 for no effect and ±100 for the full control effect; potency is the fitted concentration of half-maximal effect.
SMILES,HPGD inh,ALDH1A1 inh,JMJD2E inh,Tau fibril ThT,Tau FP inhib,Tau fluor counter
Cn1c(SCC(=O)c2ccc3c(c2)OCCO3)nnc1C1CC1,-7.6%,20µM*,-1.6%,-12.1%,-11.2%,-4.4%
CCOC(=O)c1cc(CC)sc1/N=C/C1=C(O)CC(C)(C)CC1=O,-19.8%,11.2µM*,0.7%,-3.0%,2.1%,-9.7%
CN(Cc1cc(C(C)(C)C)cc(Br)c1O)Cc1cc(C(C)(C)C)cc(Br)c1O,-5.7%,-8.5%[13.5 µM],nt,nt,nt,nt
COCCCn1c(=N)c(C(=O)NC2CCCCC2)cc2c(=O)n3cc(C)ccc3nc21,nt,nt,nt,4.9%,-0.2%,5.3%
O=C(Nc1ccc2c(c1)OCO2)[C@@H]1[C@@H]2C(=O)N(C3CCCCC3)C(=O)[C@@H]2C2c3ccccc3C=CN21 (some centres undefined),-10.3%,11.2µM*,?,?,-13.6%,?
Cc1ccc(C(=O)NCCc2ccc(F)cc2)s1,nt,?,3.4%,-5.6%,8.6%,-2.8%
C=C[C@](C)(O)CCC1C(=C)CC(OC(C)=O)C2C(C)(C)CCCC12C (some centres undefined),-24.4%,2.0%,-5.6%,?,-4.2%,-13.1%
Cn1cnnc1SC1c2cccc3cccc(c23)C1NS(=O)(=O)c1ccc(Cl)cc1 (centres undefined),-1.0%,?,6.9%,-8.3%,-6.9%,-5.9%
Cc1nc(-c2ccc(-n3nncc3-c3ccco3)cc2)cs1,nt,25.1µM*,?,-18.1%,-2.8%,-19.8%
COc1ccc(Oc2cccc(Cl)c2CNC(=O)CCCC(=O)O)cc1,nt,5.7%,-6.9%,-12.8%,-11.7%,-20.2%
O=Cc1cccn1-c1nccc(-c2ccco2)n1,nt,22.4µM*,?,-11.0%,0.0%,2.3%
OC(c1ccccc1)c1nc2ccccc2s1 (centres undefined),15.8µM*,6.5%,-1.0%,-5.1%,1.9%,5.6%
c1ccc(-c2cc(-c3ccccc3)n3ncnc3n2)cc1,nt,?,?,-7.2%,1.3%,-7.8%
C/C(CC(=O)NC12CC3CC(CC(C3)C1)C2)=N\NC(=O)Cc1cccs1,-13.7%,8.91µM*,6.9%,9.6%,-0.7%,5.8%
O=c1c(N2CCOCC2)nsnc1N1CCOCC1,nt,25.1µM*,-0.1%,5.4%,-10.1%,0.5%
Cc1ccc(CNCCNCCO)s1,nt,6.6%,17.9%,0.2%,-7.9%,0.4%
COC(=O)c1onc(-c2c(Cl)cccc2Cl)c1C(=O)OC,nt,3.0%,-3.4%,-3.3%,-11.8%,-15.8%
COc1ccc(OCCC(=O)OCC(=O)NCCC2=CCCCC2)cc1,nt,12.6µM*,-3.3%,?,4.3%,-16.0%
Cc1occc1C(=O)NCc1cccs1,?,5.5%,4.1%,-7.2%,6.2%,0.3%
CCCN1C(=O)C(O)(C/C(C)=N/O)c2ccccc21 (centres undefined),-0.2%,14.2%,-1.9%,0.5%,-5.2%,-4.8%
CC1=NOC(=O)/C1=C\c1ccc(-c2ccc(Cl)c(C(=O)O)c2)o1,nt,0.891µM*,?,?,-4.3%,-8.3%
CC1CCN(C(=S)c2ccc([N+](=O)[O-])cc2)CC1,22.4µM*,?,0.7%,?,-8.8%,-11.2%
O=C(O)/C=C\C=C/c1ccc2c(c1)OCO2,-25.3%,-9.2%[13.5 µM],nt,nt,nt,nt
Cc1cccc(Nc2nnc(-c3ccc(N4CCOCC4)c([N+](=O)[O-])c3)c3ccccc23)c1,-26.1%,?,-15.3%,4.0%,-2.5%,-6.5%
COc1ccc(-c2[nH]c(-c3ccc(C)cc3)nc2SCC(=O)NC2CCCC2)cc1,?,?,2.5%,?,6.7%,?
CCSC1=C(C#N)C(c2ccc3c(c2)OCO3)C2=C(CCCC2=O)N1 (centres undefined),14.1µM*,?,7.0%,-9.1%,-8.6%,-3.3%
